Compounds with a hit are over-represented: about 8.1% of the library has one in this group of screens.
ClpP mod: qHTS Assay for Activators of ClpP | hit rate 1.9% among 340,000 | purified B. subtilis ClpP, FRET peptide cleavage, 20 min | Potency, µM (highest dose often 57.5 µM), for the others: top-dose activity change, negative = active; active means well fitted falling curve with a large enough effect; inconclusive means small, poorly fitted or top-dose-only effect; inactive means no such curve, though single readings can be large or run the other way; further: the source files actives as falling curves though it sought activators and does not explain the sign; nearly all actives have a fitted effect of over 65% in size
Target sequence (P80244 whole entry, looked up): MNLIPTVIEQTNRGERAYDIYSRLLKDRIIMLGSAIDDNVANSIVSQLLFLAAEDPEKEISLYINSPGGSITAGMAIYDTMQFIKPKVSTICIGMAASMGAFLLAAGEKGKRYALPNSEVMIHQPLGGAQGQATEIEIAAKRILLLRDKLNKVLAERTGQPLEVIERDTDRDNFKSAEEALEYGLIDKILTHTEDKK
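ClpP 10 microg/mL final, pH 8 Tris/KCl buffer with BSA, glycerol, Tween-20; compound pinned in; FRET-FV substrate; RT 20 min; Ex320/Em430; ΔFRET vs ADEP 5.8 microM, DMSO, no enzyme.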
PINK1 expr mod: A Quantitative High throughput Screen to Identify Chemical Modulators of PINK1 Expression | Potency, µM (top dose mostly 76.6 µM), without a hit: at the highest dose activation (PINK1 increase), most hits filed as activators | PINK1 immunofluorescence, high-content cytometry, 24 h | AID 624263, 2012 | hit rate 0.2% among 410,000; active means well fitted activation curve with a large enough effect; inconclusive means small, poorly fitted or top-dose-only effect; cell line not stated here; further: % of control where 0% means no effect; nearly all actives have a fitted effect of over 65% in size
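Compound titrations (5 concentrations, 24 h) on a stable cell line; DMSO and CCCP controls. Endpoint: fixed-cell PINK1 immunofluorescence with mitochondrial, cell and nuclear markers, scanned by microplate cytometer.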
RORgamma inh: qHTS for inhibitors of ROR gamma transcriptional activity; Nuclear receptor ROR-gamma (Mus musculus), P51450; Drosophila S2 Gal4-RORgamma UAS-luciferase reporter, 20 h; Potency, µM (top dose mostly 53.6 µM), for inactives: at the top dose activity change, negative = inhibition, most hits filed as inhibitors; hit rate 5.4% among 310,000; further: on the % scale 0 is the no-effect control and ±100 the full control effect; nearly all actives have a fitted effect of over 60% in size
Target sequence (P51450 whole entry, looked up, the tested form may be a part): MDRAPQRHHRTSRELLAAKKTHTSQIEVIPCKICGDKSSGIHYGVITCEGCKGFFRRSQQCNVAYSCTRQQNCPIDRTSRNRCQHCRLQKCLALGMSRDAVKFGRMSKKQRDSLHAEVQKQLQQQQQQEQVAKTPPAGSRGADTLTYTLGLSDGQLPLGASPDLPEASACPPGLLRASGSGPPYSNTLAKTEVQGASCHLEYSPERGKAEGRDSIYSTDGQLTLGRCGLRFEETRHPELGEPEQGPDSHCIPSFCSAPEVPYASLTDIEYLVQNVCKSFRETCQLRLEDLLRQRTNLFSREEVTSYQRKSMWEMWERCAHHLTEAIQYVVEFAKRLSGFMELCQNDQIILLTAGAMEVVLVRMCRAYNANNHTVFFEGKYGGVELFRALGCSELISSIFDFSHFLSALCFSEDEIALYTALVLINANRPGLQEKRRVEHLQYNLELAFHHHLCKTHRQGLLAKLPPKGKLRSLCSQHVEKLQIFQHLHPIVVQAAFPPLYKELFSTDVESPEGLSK
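Using a luciferase readout, inhibitors were identified by reduced reporter activity in Drosophila cells coexpressing a copper-inducible Gal4–ROR gamma fusion and UAS-driven Photinus luciferase, incubated 20 hr after 700 uM copper sulfate.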
Epigenetic derep: Quantitative High-Throughput Screen for Regulators of Epigenetic Control | murine LDR cells, GFP reporter derepression, 30 h | Potency, µM (doses to about 53.9 µM), without a hit: top-dose GFP activation, hits mostly activators | hit rate 0.2% among 280,000 | AID 1865, 2009; further: % of control where 0% means no effect; nearly all actives have a fitted effect of over 60% in size
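Murine LDR cells bearing a silenced CMV-driven GFP reporter were exposed to compound for 30 h at 37 C. After PBS washes, GFP-positive cells (20-120 um objects) counted by laser-scanning microplate cytometry.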
VP16 counter: VP16 counterscreen qHTS for inhibitors of ROR gamma transcriptional activity | Drosophila S2 Gal4-VP16 UAS-luciferase, luminescence, 20 h | Potency, µM (titrated, usually from 53.6 µM), without a hit: at the top dose activity, negative = inhibition, hits mostly inhibitors | hit rate 3.5% among 310,000;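 further: Gal4-VP16 expression switched on by copper sulfate through the metallothionein promoter; on the % scale 0 is the no-effect control and ±100 the full control effect; nearly all actives have a fitted effect of over 50% in size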
Sfp inh: qHTS Assay for Inhibitors of Bacillus subtilis Sfp phosphopantetheinyl transferase (PPTase); Biochemical Sfp PPTase activity, qHTS; Potency, µM, for the others: largest response in the series, negative = inhibition, actives largely listed as inhibitors; hit rate 3.5% among 310,000;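 further: the enzyme is Sfp with the accession as filed and its product quenches rhodamine fluorescence; 0% = enzyme reaction without inhibitor and -100% = no enzyme wells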
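Fluorescence-quenching assay: 15 nM Sfp-PPTase preincubated 15 min at room temperature with compound, then 5 uM rhodamine-CoA and 12.5 uM BHQ-2-labelled YbbR peptide added. Fluorescence (ex 525/em 598 nm) read at start and after 30 min; difference gives rate.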
* = called active by the depositor; [ ] = dose if it differs, or a comment. Unless noted, the call rests on the fitted dose curve; in most records, active means well fitted curve in the direction sought with a large enough effect; inconclusive means small, poorly fitted or top-dose-only effect, or another doubt; inactive means no such curve, though single readings can be large; an effect the other way counts as inactive or inconclusive. Potency means the concentration at half of the fitted maximal effect.

Screening CCN(CC)S(=O)(=O)c1cccc(NC(=O)CNc2cccc(S(=O)(=O)N3CCCC3)c2)c1 returned ClpP mod -7.5%, PINK1 expr mod 0.9%, RORgamma inh -34.7%, VP16 counter 0.708µM* and Sfp inh 4.1%.
Screening Cc1ccccc1NC(=O)c1c(NC(=O)c2ccncc2)sc2c1CCC(C(C)(C)C)C2 (centres undefined) returned ClpP mod 0.9%, PINK1 expr mod 7.9% and Epigenetic derep -0.6%.
Screening Cc1nn(C(C)C(=O)NC2C(=O)N3C(C(=O)O)=C(CSc4nnnn4C)CSC23)cc1Cl (centres undefined) returned ClpP mod -0.3%, PINK1 expr mod -2.2%, RORgamma inh -7.9%, Epigenetic derep -5.7%, VP16 counter -13.7% and Sfp inh 79.4µM*.
O=C(CCNC(=O)c1ccccc1Cl)Nc1nc2ccccc2[nH]1 was read as ClpP mod 0.6% and PINK1 expr mod 2.1%.
Screening COc1cnc(-c2ccccn2)nc1Oc1cccc(C(F)(F)F)c1 returned RORgamma inh 6.31µM*, VP16 counter 11.2µM* and Sfp inh -0.3%.
COC(=O)C1=C(C(=O)OC)C(c2ccccc2O)c2sc(=O)[nH]c2S1 (centres undefined) was read as ClpP mod -17.3%, PINK1 expr mod 0.5%, RORgamma inh inconclusive, Epigenetic derep 1.1%, VP16 counter inconclusive and Sfp inh 8.91µM*.
For c1ccc(-c2cn3c(n2)-c2ccccc2C3)cc1 the results were ClpP mod 14.1µM*, PINK1 expr mod -1.3%, RORgamma inh 10µM*, Epigenetic derep 2.1%, VP16 counter inconclusive and Sfp inh -5.4%.
Screening CCOc1ccccc1CNc1nnnn1C returned PINK1 expr mod 0.9%, RORgamma inh -11.1%, VP16 counter -2.0% and Sfp inh 17.9%.
For O=C(NNC(=S)NCc1ccco1)c1ccc(Cl)s1 the results were ClpP mod 40.1%, PINK1 expr mod 0.9%, RORgamma inh 1.78µM*, Epigenetic derep -1.2%, VP16 counter -12.1% and Sfp inh 27.1%.
Fc1ccc(-c2csc(=S)[nH]2)cc1 was read as PINK1 expr mod 3.2%, RORgamma inh -43.5%, Epigenetic derep -0.1%, VP16 counter 2.1% and Sfp inh 11.2µM*.
`Cc1c(Cl)cccc1NC(=O)Nc1c[nH]c(=O)[nH]c1=O` gave ClpP mod -0.7%, PINK1 expr mod 1.7% and Epigenetic derep -3.4%.
`O=C1C(c2ccnc3ccccc23)=C(O)c2ccccc21` gave ClpP mod 0.3%, PINK1 expr mod 0.2%, RORgamma inh 5.01µM*, Epigenetic derep 1.0%, VP16 counter inconclusive and Sfp inh -15.0%.
For CCOC(=O)c1c(NC(=O)C2c3ccccc3Oc3ccccc32)sc(C(N)=O)c1C the results were ClpP mod -7.4%, PINK1 expr mod 7.9%, RORgamma inh -17.1%, Epigenetic derep 0.8%, VP16 counter 1.9% and Sfp inh 4.6%.
For CNC(=S)Nc1cc(OC)ccc1OC the results were ClpP mod -0.1%, PINK1 expr mod inconclusive, RORgamma inh 11.2µM*, Epigenetic derep 0.9%, VP16 counter inconclusive and Sfp inh inconclusive.
For Clc1ccc(OCCn2cnc3ccccc32)cc1 the results were ClpP mod -1.0%, PINK1 expr mod 1.0%, RORgamma inh 3.98µM*, Epigenetic derep -1.0%, VP16 counter 10.0% and Sfp inh 15.0%.
O=[N+]([O-])c1c(Nc2ccc(O)cc2)cc(N2CCOCC2)c2nonc12 was read as ClpP mod 1.1%, PINK1 expr mod 1.3%, RORgamma inh 10.7%, Epigenetic derep 1.3%, VP16 counter -2.1% and Sfp inh -6.6%.
Screening O=C(C[n+]1cccc2cccc(O)c21)c1ccc(F)cc1 returned ClpP mod -3.8%.
CNc1ncnc2ccc(-c3cccc(OC)c3)cc12 was read as PINK1 expr mod 0.8%, RORgamma inh 36.9%, VP16 counter -12.0% and Sfp inh -7.5%.
CCC(=O)N1c2ccccc2CC1C(=O)NCCN1CCN(c2cccc(C)c2C)CC1 (centres undefined) was read as ClpP mod -0.2%, PINK1 expr mod 1.3% and Epigenetic derep -0.1%.
`Cc1ccccc1CNC(=O)c1cc2cccc3c2n1CC(C)S3` (centres undefined) gave ClpP mod 39.8µM*, PINK1 expr mod 0.6% and Epigenetic derep -2.7%.
Screening COc1cccc(CNC(=O)c2c[nH]n3c(=O)c(Cl)c(C)nc23)c1 returned ClpP mod inconclusive, PINK1 expr mod 1.3%, RORgamma inh 10.3%, Epigenetic derep -2.2%, VP16 counter -11.8% and Sfp inh -12.7%.
Oc1c(Cl)cc(CN2CCOCC2)c2cccnc12 was read as ClpP mod -0.2% and PINK1 expr mod inconclusive.
C=C1NN(CC#N)C(=O)N1c1ccc(OCc2ccccc2)cc1 was read as ClpP mod -0.4% and PINK1 expr mod -1.0%.
COc1cccc(NC(=O)C2CC(=O)n3cnnc3S2)c1 (centres undefined) was read as ClpP mod 0.8%, PINK1 expr mod 0.4%, RORgamma inh inconclusive, Epigenetic derep 4.1%, VP16 counter inconclusive and Sfp inh 44.7µM*.
`CSc1ccc(/C=C2\C=Cc3cc([N+](=O)[O-])ccc32)cc1` gave ClpP mod 1.4% and PINK1 expr mod 8.4%.
Screening CC(C)CN1CN(Cc2ccccc2)CNC1=S returned ClpP mod -0.4%, PINK1 expr mod -0.1%, RORgamma inh 3.98µM*, Epigenetic derep 1.0%, VP16 counter 5.62µM* and Sfp inh 14.7%.
Screening Cc1cc2n(n1)C(c1ccccc1)Nc1ccccc1-2 (centres undefined) returned ClpP mod 25.1µM*, PINK1 expr mod -0.1%, RORgamma inh 38.2%[0.365 µM], Epigenetic derep 0.0% and Sfp inh -0.9%.
Screening CN(Cc1ccco1)C(=O)c1cc(NC(=O)C2CCC2)c2c(c1)nc(-c1ccncc1)n2C returned PINK1 expr mod 0.3%.

Bioassay records as filed in PubChem BioAssay.
